This note sets out measurements from PubChem BioAssay (Tox21).

Records with an inconclusive call do not appear. Where a call stands in place of a potency, no number is given. Unmarked numbers belong to inactive results. Activity calls are given as the source filed them. Calls come from the whole dose curve; as a rule, active = well fitted cell-killing curve with a large enough effect in the repeat runs; inconclusive = weak or mixed curves; inactive = no such curve, though single readings can be large or run the other way.

The assay can be described thus: qHTS assay to identify small molecule antagonists of the androgen receptor (AR) signaling pathway - cell viability counter screen (AID 743033; note: nearly all actives have a fitted effect of over 45% in size). As to conditions: AR-bla HEK293 viability, CellTiter-Glo luminescence, 16 h; series mostly up to 58.5 µM; activity change, negative = cytotoxicity: at the top concentration. From the text:
National Center for Advancing Translational Sciences [NCATS]
NIH Chemical Genomics Center [NCGC]
U.S. Environmental Protection Agency [EPA]
National Institutes of Environmental Health Sciences [NIEHS]
National Toxicology Program [NTP]
U.S. Food and Drug Administration [FDA]
Androgen receptor (AR), a nuclear hormone receptor, plays a critical role in AR-dependent prostate cancer and other androgen related diseases. Endocrine disrupting chemicals (EDCs) and their interactions with steroid hormone receptors like AR may cause disruption of normal endocrine function as well as interfere with metabolic homeostasis, reproduction, developmental and behavioral functions. To identify the compounds that inhibit AR signaling, GeneBLAzer AR-UAS-bla-GripTite cell line (Invitrogen, Carlsbad, CA, USA) containing a beta-lactamase reporter gene under control of an Upstream Activator Sequence (UAS) stably integrated into HEK293 cells was used to screen the Tox21 10K compound library. The cytotoxicity of the Tox21 compound library against the AR-bla cell line was tested in parallel by measuring the cell viability using CellTiter-Glo assay in the same wells.
Tox21 Assay Protocol Summary:
AR-bla cells were dispensed at 2,000 cells/5 uL of assay medium per well into black wall/clear-bottom 1536-well plates using a Multidrop Combi (ThermoFisher Scientific, Waltham, MA) dispenser. After the assay plates were incubated at a 37C and 5% CO2 for 4 hr, 23 nL of compounds dissolved in DMSO, positive controls or DMSO only was transferred to the assay plate by a Pintool station (Kalypsys, San Diego, CA), followed by addition of 1 uL of agonist (R1881) in culture medium using a Bioraptr Flying Reagent Dispenser (FRD) workstation (Beckman Coulter, Indianapolis, IN, USA). The plates were incubated at a 37C and 5% CO2 for 16 h. After 1 uL of LiveBLAzerTM B/G FRET substrate was added using a Bioraptr FRD, the plates were incubated at room temperature for 2 h and fluorescence intensity was measured by an Envision plate reader (PerkinElmer, Shelton, CT). For cell viability readout that measures cytotoxicity, 4 ul/well of CellTiter-Glo reagent was added into the assay plates using a Bioraptr FRD. After 30 min incubation at room temperature, the luminescence intensity in the plates was measured using a ViewLux (PerkinElmer) plate reader.
On to `Cc1ccc(N)c([N+](=O)[O-])c1`, for which the Potency result was “inactive”. Regarding `Nc1cc(Cl)c(N)c(Cl)c1`, the Potency entry was “inactive”. As to `NC[C@H](O)c1ccc(O)c(O)c1`, the Potency entry was “inactive”. On the same count and under the same terms, the same measure for `C=C[Si](OCCOC)(OCCOC)OCCOC`: “inactive”; for `C=C[C@H]1CN2CC[C@H]1C[C@@H]2[C@@H](O)c1ccnc2ccc(OC)cc12`: “inactive”; for `CC(C)[C@@H]1CC[C@@H](C)CC1=O`: “inactive”. Same read-out and setting: the same measure for `CCCCCC=O`: “inactive”.

For `O=S1(=O)CCCO1`, the “activity change, negative = cytotoxicity” value is 1.14%. With `Nc1ccc(O)c(N)c1`, the Potency result was “inactive”.

In the case of `IC(I)I`, the Potency entry was “inactive”. Still for that read-out and setting: next, `Cc1ccc2c(c1)C(=O)OC2=O`: “inactive”; `Cc1ccc([N+](=O)[O-])c(C)c1`: “inactive”.

On to `CCC(Cc1c(I)cc(I)c(N)c1I)C(=O)O` (stereo not given), for which the “activity change, negative = cytotoxicity” value was 2%.

On to `CC(C)(C)c1cccc(C(C)(C)C)c1O`, for which the Potency entry is “inactive”.

Turning to `COC(=O)C(C)Oc1ccc(Oc2ncc(C(F)(F)F)cc2Cl)cc1` (stereo not given), the Potency result was “inactive”. On the same count and under the same terms, the same measure for `COc1cc([C@H]2Oc3cc([C@H]4Oc5cc(O)cc(O)c5C(=O)[C@@H]4O)ccc3O[C@@H]2CO)ccc1O`: “inactive”.

For `Cc1ccc(/C(=C\CN2CCCC2)c2ccccn2)cc1`, the Potency entry is “inactive”. The same measure, in the same setting: next, `CC(C)=CCO`: “inactive”; `OCCNCCO`: “inactive”. The same measure, in the same setting: the same measure for `FC(F)(F)C(Cl)Br` (stereo not given): “inactive”; for `CCCN1C=CN(C)C1`: “inactive”. Turning to `C=CCOC(=O)C(=C)C`, the Potency result was “inactive”.

With `COCCOCCOCCO`, the “activity change, negative = cytotoxicity” value is 1.1% [at 78.9 µM]. On the same count and under the same terms, next, `C[C@]12C=CC(=O)C=C1CC[C@H]1[C@@H]3C[C@@H](O)[C@](O)(C(=O)CO)[C@@]3(C)C[C@H](O)[C@@]12F`: -2.65%. As for `CC(=O)OC(C)C`, the Potency result was “inactive”.

`C1COCCN1`: the Potency entry is “inactive”.

Regarding `C=CCCCCCCCCCC`, the Potency result is “inactive”. Consider `C[C@]12CC[C@@H]3c4ccc(O)cc4CC[C@H]3[C@@H]1CC[C@H]2O`, for which the “activity change, negative = cytotoxicity” value was -39%. In the case of `CC(=O)Oc1ccc(C(c2ccc(OC(C)=O)cc2)c2ccccn2)cc1`, the Potency entry is “inactive”. On the same count and under the same terms, the same measure for `O=C(O)COCCN1CCN(C(c2ccccc2)c2ccc(Cl)cc2)CC1` (stereo not given): “inactive”.

In the case of `NCCS(=O)(=O)O`, the “activity change, negative = cytotoxicity” value is -3.02%. For the compound `COC(=O)c1ccc(C)cc1`, the Potency result is “inactive”.

Take `O=C(CCCN1CCC(O)(c2ccc(Cl)cc2)CC1)c1ccc(F)cc1`: the Potency entry is “inactive”. The same measure, in the same setting: the same measure for `CC1(C)OC(=O)NC1=O`: “inactive”. The same measure, in the same setting: the same measure for `C=CC(=O)OCCCC`: “inactive”; for `Nc1cc([N+](=O)[O-])ccc1C(=O)O`: “inactive”. `CCCCCCCCCCCCO`: the Potency result was “inactive”. On to `CC1(C)C(C=C(Cl)Cl)C1C(=O)OCc1cccc(Oc2ccccc2)c1` (stereo not given), for which the Potency result was “inactive”. Regarding `CC1(C)NC(=O)N(c2ccc([N+](=O)[O-])c(C(F)(F)F)c2)C1=O`, the “activity change, negative = cytotoxicity” value was -26%. With `O=C(O)c1cc(=O)[nH]c(=O)[nH]1`, the Potency result is “inactive”.
